Conditions in all cases: Compound concentration 20.0 uM
For test [1], the target named is Tyrosine-protein kinase ABL1 (Homo sapiens) (UniProt P00519).
Test [2] has as its target Bromodomain-containing protein 4 (Homo sapiens) (UniProt O60885).
Test [3] addresses Cyclin-dependent kinase 2 (Homo sapiens) (UniProt P24941).
Test [4] deals with Casein kinase I isoform delta (Homo sapiens) (UniProt P48730).
The target of test [5] is Glycogen synthase kinase-3 beta (Homo sapiens) (UniProt P49841).
Test [6] concerns the target Mitogen-activated protein kinase 1 (Homo sapiens) (UniProt P28482).
Test [7] concerns the target T1, Aurora kinase A (Homo sapiens) (UniProt O14965).
T1 sequence (whole entry): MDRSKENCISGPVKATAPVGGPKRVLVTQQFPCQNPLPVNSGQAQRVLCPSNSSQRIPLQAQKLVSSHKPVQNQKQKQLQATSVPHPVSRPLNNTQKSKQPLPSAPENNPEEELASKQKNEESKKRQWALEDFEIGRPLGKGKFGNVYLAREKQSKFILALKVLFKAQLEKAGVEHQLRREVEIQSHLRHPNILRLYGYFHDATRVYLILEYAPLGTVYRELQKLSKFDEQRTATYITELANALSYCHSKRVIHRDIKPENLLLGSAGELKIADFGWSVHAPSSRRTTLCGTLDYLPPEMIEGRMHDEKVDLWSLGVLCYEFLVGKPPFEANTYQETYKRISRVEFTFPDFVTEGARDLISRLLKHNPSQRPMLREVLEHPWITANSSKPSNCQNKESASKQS

In test [8] the target is T2, Transcription intermediary factor 1-alpha (Homo sapiens) (UniProt O15164).
T2 sequence (whole entry): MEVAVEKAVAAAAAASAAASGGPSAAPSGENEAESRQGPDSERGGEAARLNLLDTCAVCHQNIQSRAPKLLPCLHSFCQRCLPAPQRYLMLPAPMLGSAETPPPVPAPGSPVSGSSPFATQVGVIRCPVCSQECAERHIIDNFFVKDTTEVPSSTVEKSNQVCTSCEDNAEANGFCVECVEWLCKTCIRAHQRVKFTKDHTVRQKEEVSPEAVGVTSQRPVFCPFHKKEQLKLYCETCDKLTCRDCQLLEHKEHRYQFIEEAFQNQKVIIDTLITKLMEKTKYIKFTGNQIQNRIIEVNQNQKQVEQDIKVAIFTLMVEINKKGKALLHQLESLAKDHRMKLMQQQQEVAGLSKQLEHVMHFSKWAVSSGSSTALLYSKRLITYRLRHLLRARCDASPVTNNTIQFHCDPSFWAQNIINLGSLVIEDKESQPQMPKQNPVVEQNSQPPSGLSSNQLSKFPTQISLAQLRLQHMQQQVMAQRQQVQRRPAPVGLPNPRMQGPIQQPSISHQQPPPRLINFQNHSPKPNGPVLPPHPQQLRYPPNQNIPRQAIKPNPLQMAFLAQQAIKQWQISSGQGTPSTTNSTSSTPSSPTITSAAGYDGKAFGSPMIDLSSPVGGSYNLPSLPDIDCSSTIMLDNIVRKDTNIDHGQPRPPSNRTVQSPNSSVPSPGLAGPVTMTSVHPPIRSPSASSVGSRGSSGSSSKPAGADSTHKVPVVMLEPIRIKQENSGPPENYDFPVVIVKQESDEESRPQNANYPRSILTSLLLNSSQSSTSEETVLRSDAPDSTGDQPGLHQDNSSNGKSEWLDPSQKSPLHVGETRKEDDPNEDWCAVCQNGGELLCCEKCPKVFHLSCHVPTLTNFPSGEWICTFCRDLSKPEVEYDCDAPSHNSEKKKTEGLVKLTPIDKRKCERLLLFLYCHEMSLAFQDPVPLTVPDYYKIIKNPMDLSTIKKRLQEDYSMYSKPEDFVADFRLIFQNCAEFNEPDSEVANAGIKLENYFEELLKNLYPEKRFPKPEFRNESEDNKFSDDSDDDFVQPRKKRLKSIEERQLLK

We go through 22 molecules from ChEMBL document CHEMBL5724796, “Tm Shift (DSF) assay results for EUbOPEN Chemogenomics Library” (2024).

Several values for one entry are separate records, joined by “and”; a condition that tells them apart may be missing. Identical values can stand only once. Non-standard residues stand in square brackets, D forms with d. Residues, ends and D or L forms follow the SMILES beside them. *: point of attachment. Benzoyl(4-OPh) = O=C(c1ccc(Oc2ccccc2)cc1)*; Lys(Et2) = CCN(CC)CCCC[C@H](N)C(=O)O; d(aIle) = CC[C@H](C)[C@@H](N)C(=O)O; Gly(cPent) = N[C@H](C(=O)O)C1CCCC1; NH(propargyl) = C#CCN*

Casein kinase I isoform delta (Homo sapiens), sequence (P48730 whole entry, looked up, canonical isoform): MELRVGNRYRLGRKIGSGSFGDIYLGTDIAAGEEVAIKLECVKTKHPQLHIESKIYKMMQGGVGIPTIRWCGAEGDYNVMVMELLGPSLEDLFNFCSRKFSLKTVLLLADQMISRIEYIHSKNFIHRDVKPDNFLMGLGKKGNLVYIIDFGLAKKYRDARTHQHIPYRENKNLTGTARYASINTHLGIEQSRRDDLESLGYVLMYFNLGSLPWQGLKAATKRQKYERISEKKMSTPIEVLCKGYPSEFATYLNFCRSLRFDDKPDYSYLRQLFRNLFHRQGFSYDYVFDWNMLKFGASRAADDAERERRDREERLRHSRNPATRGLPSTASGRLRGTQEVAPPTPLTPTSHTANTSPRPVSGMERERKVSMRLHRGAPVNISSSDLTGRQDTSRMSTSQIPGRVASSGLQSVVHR
Mitogen-activated protein kinase 1 (Homo sapiens), sequence (P28482 whole entry): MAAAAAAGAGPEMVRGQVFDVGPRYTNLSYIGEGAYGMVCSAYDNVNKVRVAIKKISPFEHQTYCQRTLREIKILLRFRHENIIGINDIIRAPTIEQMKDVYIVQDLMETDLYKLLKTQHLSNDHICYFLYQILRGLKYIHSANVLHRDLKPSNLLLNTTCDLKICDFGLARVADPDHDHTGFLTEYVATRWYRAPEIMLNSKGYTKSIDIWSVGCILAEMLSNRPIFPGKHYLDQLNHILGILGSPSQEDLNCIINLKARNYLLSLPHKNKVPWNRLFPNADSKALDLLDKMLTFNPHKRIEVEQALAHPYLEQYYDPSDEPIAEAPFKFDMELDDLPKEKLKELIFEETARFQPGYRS
Glycogen synthase kinase-3 beta (Homo sapiens), sequence (P49841 whole entry, looked up): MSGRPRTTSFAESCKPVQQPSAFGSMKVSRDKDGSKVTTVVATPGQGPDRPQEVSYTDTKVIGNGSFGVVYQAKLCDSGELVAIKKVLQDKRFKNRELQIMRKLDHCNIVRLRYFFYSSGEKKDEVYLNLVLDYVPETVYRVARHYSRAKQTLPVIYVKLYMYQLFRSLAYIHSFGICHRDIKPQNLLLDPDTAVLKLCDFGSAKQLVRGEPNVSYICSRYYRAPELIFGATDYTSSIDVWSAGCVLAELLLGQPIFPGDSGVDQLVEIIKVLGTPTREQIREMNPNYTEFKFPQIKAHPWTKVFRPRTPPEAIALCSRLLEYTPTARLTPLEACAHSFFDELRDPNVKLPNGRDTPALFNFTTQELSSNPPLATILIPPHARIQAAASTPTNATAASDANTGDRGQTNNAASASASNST
Tyrosine-protein kinase ABL1 (Homo sapiens), sequence (P00519 whole entry): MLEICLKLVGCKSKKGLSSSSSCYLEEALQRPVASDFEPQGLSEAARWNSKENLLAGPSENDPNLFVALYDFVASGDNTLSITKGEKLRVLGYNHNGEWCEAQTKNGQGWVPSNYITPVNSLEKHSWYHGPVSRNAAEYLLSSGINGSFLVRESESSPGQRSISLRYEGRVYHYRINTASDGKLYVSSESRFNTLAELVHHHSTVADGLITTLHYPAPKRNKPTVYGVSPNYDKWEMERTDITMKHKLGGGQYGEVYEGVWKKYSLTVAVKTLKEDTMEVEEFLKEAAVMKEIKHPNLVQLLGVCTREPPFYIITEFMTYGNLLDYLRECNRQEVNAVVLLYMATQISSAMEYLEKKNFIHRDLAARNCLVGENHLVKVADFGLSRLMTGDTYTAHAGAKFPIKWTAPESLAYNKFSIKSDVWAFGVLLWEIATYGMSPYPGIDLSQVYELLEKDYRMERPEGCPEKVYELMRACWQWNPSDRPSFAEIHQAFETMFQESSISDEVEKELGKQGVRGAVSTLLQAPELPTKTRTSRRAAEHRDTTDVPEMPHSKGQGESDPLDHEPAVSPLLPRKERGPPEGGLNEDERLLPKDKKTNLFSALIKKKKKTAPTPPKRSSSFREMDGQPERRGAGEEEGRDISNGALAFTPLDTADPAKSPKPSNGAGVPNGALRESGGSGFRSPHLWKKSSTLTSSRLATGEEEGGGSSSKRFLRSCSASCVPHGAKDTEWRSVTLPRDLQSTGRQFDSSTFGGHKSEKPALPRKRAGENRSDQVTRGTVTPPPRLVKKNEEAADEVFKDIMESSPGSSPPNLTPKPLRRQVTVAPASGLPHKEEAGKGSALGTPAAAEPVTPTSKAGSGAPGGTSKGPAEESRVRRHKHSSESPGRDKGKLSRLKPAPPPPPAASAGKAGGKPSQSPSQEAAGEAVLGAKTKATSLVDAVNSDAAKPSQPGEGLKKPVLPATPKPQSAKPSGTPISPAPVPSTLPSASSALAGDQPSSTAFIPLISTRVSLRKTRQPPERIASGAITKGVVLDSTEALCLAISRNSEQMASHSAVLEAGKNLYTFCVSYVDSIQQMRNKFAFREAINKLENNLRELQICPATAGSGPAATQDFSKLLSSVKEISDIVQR

Consider `Fc1ccc(C(OCCN2CCN(CCCc3ccccc3)CC2)c2ccc(F)cc2)cc1`, for which the shift in melting temperature (ΔTm) is 0.53 °C in test [1]; -4.03 °C in test [2]; -0.37 °C in test [3]; -0.45 °C in test [4]; -0.66 °C in test [5]; 0.05 °C in test [6]. Further, the shift in melting temperature (ΔTm) in test [7] was -2.65 °C; in test [8], -0.53 °C.

Take `O=C1C(P(=O)(O)O)CCCN1O` (stereo not drawn): the ΔTm in test [1] is 0.38 °C; in test [2], -1.37 °C; in test [3], 0.09 °C; in test [4] it was -0.23 °C; in test [5], -1.56 °C; in test [6] it was 0.01 °C. Besides, the ΔTm in test [7] is -2.37 °C; in test [8], -0.05 °C.

For `C#CCNC(=O)[C@H](CO)NC(=O)[C@H](CCCCN(CC)CC)NC(=O)[C@H](NC(=O)[C@@H](NC(=O)c1ccc(Oc2ccccc2)cc1)C1CCCC1)[C@@H](C)CC` ({Benzoyl(4-OPh)}-[Gly(cPent)][d(aIle)][Lys(Et2)]S-{NH(propargyl)}), the thermal shift (ΔTm) is 0.66 °C in test [1]; -3.19 °C in test [2]; -0.21 °C in test [3]; 0.55 °C in test [4]; -0.46 °C in test [5]; 0.25 °C in test [6]. Further, the ΔTm was 0.59 °C in test [7] and -3.76 °C in test [8].

On to `N#Cc1ccc([C@H]2CCCC[C@H]2O)cc1C(F)(F)F`, for which the ΔTm in test [1] is 0.55 °C; in test [2], -1.51 °C; in test [3], 0.11 °C; in test [4] it was 0.3 °C; in test [5], -0.43 °C; in test [6], -0.24 °C. Further, the results for the ΔTm in test [7] and in test [8] were -1.09 °C and -1.04 °C, respectively.

Take `C/C(=N\NC(=O)c1cccc(S(=O)(=O)N2CCOCC2)c1)c1cc(Cl)ccc1O`: the ΔTm is 0.81 °C in test [1]; -2.01 °C in test [2]; 0.83 °C in test [3]; 0.6 °C in test [4]; 1.53 °C in test [5]; 0.14 °C in test [6]. The ΔTm in test [7] is -0.56 °C; in test [8] it was 2.31 °C.

Take `CCO/N=C1\c2ccccc2-c2nc(C#N)c(C#N)nc21`: the ΔTm in test [1] was 0.39 °C and 0.29 °C; in test [2] it was -1.18 °C and -1.1 °C; in test [3], 0.59 °C and 0.08 °C; in test [4] it was -1.52 °C and -1.06 °C; in test [5], 0.4 °C and -0.71 °C; in test [6], -0.11 °C and -0.98 °C. In addition, the ΔTm in test [7] was -2.42 °C and -1.91 °C; in test [8] it was 0.92 °C and 0.33 °C.

For the molecule `O=C(NNc1ccccn1)c1ccccn1`, the shift in melting temperature (ΔTm) in test [1] was 0.12 °C; in test [2], -1.77 °C; in test [3], -0.03 °C; in test [4], -0.33 °C; in test [5], -0.62 °C; in test [6], 0.17 °C. Besides, the ΔTm in test [7] is -0.43 °C; in test [8], 0.92 °C.

For `CCCCCn1c(C)c(C(=O)c2cccc3ccccc23)c2ccccc21`, the shift in melting temperature (ΔTm) in test [1] is 0.2 °C; in test [2], -0.88 °C; in test [3], 0.76 °C; in test [4] it was 0.04 °C; in test [5], -0.36 °C; in test [6], 0.95 °C. Further, the results for the ΔTm in test [7] and in test [8] were -2.46 °C and 0.22 °C, respectively.

Regarding `Cc1ccc(N2C(=O)/C(=C/C=C/c3ccco3)C(=O)NC2=S)cc1Cl`, the ΔTm was 0.75 °C in test [1]; -2.47 °C in test [2]; -0.73 °C in test [3]; 0.31 °C in test [4]; -1.52 °C in test [5]; -1.33 °C in test [6]. Besides, the ΔTm is -0.68 °C in test [7] and -2.21 °C in test [8].

In the case of `CCS(=O)(=O)N1CCC([C@@H](C)n2c(C)c(C(=O)NCc3c(OC)cc(C)[nH]c3=O)c3ccccc32)CC1`, the ΔTm in test [1] was 0.06 °C; in test [2], -2.35 °C; in test [3] it was 0.2 °C; in test [4], 0.01 °C; in test [5], -0.39 °C; in test [6] it was -0.34 °C. The ΔTm in test [7] is -0.26 °C; in test [8], -1 °C.

With `C(=C\c1ccccc1)/CN1CCN(CCOC(c2ccccc2)c2ccccc2)CC1`, the ΔTm in test [1] was 0.28 °C; in test [2], -3.78 °C; in test [3], -0.38 °C; in test [4], -0.31 °C; in test [5], -0.82 °C; in test [6], 0.07 °C. Further, the ΔTm in test [7] is -2.65 °C; in test [8], -2.32 °C.

With `COc1cc(O)c2c(c1)/C=C\C[C@H](O)[C@H](O)C(=O)/C=C\C[C@H](C)OC2=O`, the ΔTm was 6.88 °C in test [1]; -0.9 °C in test [2]; 0 °C in test [3]; 0.3 °C in test [4]; 0 °C in test [5]; 0 °C in test [6]. In addition, the values for the ΔTm in test [7] and in test [8] were 0 °C and -0.14 °C, respectively.

Turning to `O=C1Cc2cc(C(=O)N[C@@H]3C[C@H]4CC[C@@H](C3)N4S(=O)(=O)CC3CCN(CCCC(F)(F)F)CC3)c(Cl)cc2N1`, the ΔTm is -0.02 °C in test [1]; -1.65 °C in test [2]; 0.34 °C in test [3]; 0.08 °C in test [4]; -1.14 °C in test [5]; -0.31 °C in test [6]. The ΔTm in test [7] is -0.32 °C; in test [8], -1.38 °C.

In the case of `Cc1sc2c(c1C)C(c1ccc(Cl)cc1)=N[C@@H](CC(=O)OC(C)(C)C)c1nnc(C)n1-2`, the ΔTm was 0.27 °C in test [1]; 0 °C in test [3]; 0.21 °C in test [4]; -0.11 °C in test [5]; -0.24 °C in test [6]; -0.4 °C in test [7]. Also, the thermal shift (ΔTm) in test [8] is -1.48 °C.

For the molecule `C[C@]12O[C@H](C[C@]1(O)CO)n1c3ccccc3c3c4c(c5c6ccccc6n2c5c31)CNC4=O`, the ΔTm is -1.2 °C in test [2]; 9.18 °C in test [3]; 2.18 °C in test [4]; 4.78 °C in test [5]; 0.35 °C in test [6]; 8.79 °C in test [7]. Further, the ΔTm in test [8] is -0.11 °C.

Take `CC(=O)Nc1ccc(OC[C@](C)(O)C(=O)Nc2ccc([N+](=O)[O-])c(C(F)(F)F)c2)cc1`: the ΔTm in test [1] was 0.78 °C; in test [2], -0.77 °C; in test [3] it was 0.35 °C; in test [4], 0.23 °C; in test [5], 0.71 °C; in test [6], -0.26 °C. Moreover, the values for the ΔTm in test [7] and in test [8] were -0.03 °C and 0.02 °C, respectively.

In the case of `COC(=O)C[C@@H]1N=C(c2ccc(Cl)cc2)c2c(sc(C)c2C)-n2c(C)nnc21`, the ΔTm in test [1] was -0.09 °C; in test [2], 12.3 °C; in test [3] it was -0.41 °C; in test [4], 0.16 °C; in test [5], -0.01 °C; in test [6], -0.21 °C. In addition, the ΔTm in test [7] is -1.3 °C; in test [8] it was -0.91 °C.

For the molecule `CC(C)n1nc(-c2cc3cc(O)ccc3[nH]2)c2c(N)ncnc21`, the ΔTm in test [2] came to 2.33 °C; in test [3], 2.02 °C; in test [4], 5.15 °C; in test [5] (Protein concentration 2.0 uM), 2 °C; in test [6], 0.14 °C; in test [7], 3.86 °C. The thermal shift (ΔTm) in test [8] is -0.37 °C.

With `COc1ccc(C(CN(C)C)C2(O)CCCCC2)cc1` (stereo not drawn), the ΔTm in test [1] is 0.51 °C; in test [2] it was -2.55 °C; in test [3] it was -0.01 °C; in test [4] it was -0.1 °C; in test [5], -0.27 °C; in test [6], 0.12 °C. Further, the ΔTm in test [7] was -1.68 °C; in test [8], -0.25 °C.

As for `O=C(N1CCCC[C@H]1Cc1ccccc1)n1cc(-c2ccc(-c3ccccc3)cc2)nn1`, the ΔTm in test [1] was 0.09 °C; in test [2], 5.42 °C; in test [3], 0.51 °C; in test [4] it was -0.09 °C; in test [5] it was -2.39 °C; in test [6], -0.72 °C. For the same molecule, the ΔTm in test [7] is -1.72 °C; in test [8], 1.36 °C.

On to `CN(Cc1cccc(-c2ccncc2)c1)C(=O)Oc1ccc(-c2ccc(C(N)=O)cc2)cc1`, for which the ΔTm in test [1] was 0.52 °C; in test [2], 0.54 °C; in test [3] it was 0.45 °C; in test [4], -0.05 °C; in test [5], 0.86 °C; in test [6], 0.04 °C. Moreover, the thermal shift (ΔTm) was -1.82 °C in test [7] and 0.18 °C in test [8].

Turning to `C=CCO/N=C1\c2ccccc2-c2nc(C#N)c(C#N)nc21`, the ΔTm was 0.13 °C in test [1]; -2.12 °C in test [2]; 0.55 °C in test [3]; -1.63 °C in test [4]; 0.17 °C in test [5]; -0.02 °C in test [6]. In addition, the ΔTm in test [7] was -2.47 °C; in test [8], 0.9 °C.
